Results: the supplement of paper PMC10849652
The full data set covers some 7,900 targets. This sample favours those with a hit. About 0.6% of all pairs of compound and target were hits. Values without a mark were called inactive.

How the values were obtained:
Experiment in all cases: log2 fold change, soluble protein after heating vs DMSO (PISA); higher = thermal stabilisation; K562 cells, 10 uM, 30 min; active = over 0.2 and 3.5 SD of the protein, either way, in both replicates (recomputed)
[1] = compound: CC[C@@H]1C(=O)N(C)c2cnc(Nc3ccc(C(=O)NC4CCN(C)CC4)cc3OC)nc2N1C1CCCC1
How it was run: (§1)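 K562 cells at 2×10^6 cells/mL were given 10 μM compound for 30 min. Aliquots then went through 3 min of heating across 48°C-58°C, were pooled, and were extracted in PBS with 0.5% NP-40 at 4°C, and the supernatant after 21,000xg for 90 min was quantified by TMTpro 16plex LC-MS/MS with channel sums equalised. Thermal stability relative to control samples, from duplicates, is given as log2 fold change.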

[2] = compound: CC[C@@H]1C(=O)N(C)c2cnc(Nc3ccc(C(=O)N[C@H]4CC[C@H](N5CCN(CC6CC6)CC5)CC4)cc3OC)nc2N1C(C)C [volasertib]
How it was run: as §1

[3] = compound: CC[C@H](C)N1C=C(C2=C(C=C(C=C21)C3=CN=C(C=C3)N4CCNCC4)C(=O)NCC5=C(C=C(NC5=O)C)C)C
How it was run: as §1

[4] = compound: CC[C@H](C)[C@@H](C(=O)N[C@@H]([C@@H](C)O)C(=O)N[C@@H](CC(C)C)C(=O)[C@]1(CO1)C)NC(=O)[C@H]([C@@H](C)CC)N(C)C(=O)C [epoxomicin]
How it was run: as §1

[5] = compound: CCn1c(C(=O)N(C2CC2)C2CC2)cc2c3c(ncn3C)c(Nc3cc(C)n(C)n3)nc21
How it was run: as §1

[6] = compound: CCn1cc(-c2ccnc3[nH]c(-c4cccc(CN(C)C)c4)cc23)c(-c2ccc(NC(=O)N(C)C)cc2)n1
How it was run: as §1

[7] = compound: CN(C)CC(=O)Nc1ccc2[nH]c(=O)c3ccccc3c2c1
How it was run: as §1

[8] = compound: CN(CCOC1=CC=C(C=C1)C[C@H]2C(=O)NC(=O)S2)C3=CC=CC=N3 (racemic) [rosiglitazone]
How it was run: as §1

[9] = compound: CN1C2=C(C3=C1C(=O)N(N=C3)CC4=CC(=CC=C4)N)SC(=C2)S(=O)C
How it was run: as §1

[10] = compound: CN1CCC(CNc2ccc3ncc(-c4cccc(OC(F)(F)F)c4)n3n2)CC1
How it was run: as §1

Chain of UniProt Q86UD3 (Q86UD3 whole entry, looked up): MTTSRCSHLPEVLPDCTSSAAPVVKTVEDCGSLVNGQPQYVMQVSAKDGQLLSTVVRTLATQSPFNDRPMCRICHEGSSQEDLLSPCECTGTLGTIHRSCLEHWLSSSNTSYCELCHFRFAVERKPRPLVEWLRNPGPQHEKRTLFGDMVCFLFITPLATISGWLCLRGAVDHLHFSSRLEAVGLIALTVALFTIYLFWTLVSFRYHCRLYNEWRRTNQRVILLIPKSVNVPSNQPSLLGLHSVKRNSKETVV
Chain of UniProt Q92551 (Q92551 whole entry, looked up): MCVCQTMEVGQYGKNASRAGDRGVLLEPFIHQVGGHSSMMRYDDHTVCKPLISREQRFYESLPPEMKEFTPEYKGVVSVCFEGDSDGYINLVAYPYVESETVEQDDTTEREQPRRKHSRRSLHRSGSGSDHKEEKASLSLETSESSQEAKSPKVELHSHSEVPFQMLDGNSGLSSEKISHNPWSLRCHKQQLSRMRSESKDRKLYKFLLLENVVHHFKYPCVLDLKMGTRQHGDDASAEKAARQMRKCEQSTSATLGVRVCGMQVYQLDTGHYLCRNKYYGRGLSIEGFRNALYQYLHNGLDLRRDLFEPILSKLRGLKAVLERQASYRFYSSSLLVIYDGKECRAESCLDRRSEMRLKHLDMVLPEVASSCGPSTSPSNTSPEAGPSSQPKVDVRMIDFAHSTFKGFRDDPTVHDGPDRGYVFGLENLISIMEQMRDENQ
Chain of UniProt Q14974 (Q14974 whole entry, looked up): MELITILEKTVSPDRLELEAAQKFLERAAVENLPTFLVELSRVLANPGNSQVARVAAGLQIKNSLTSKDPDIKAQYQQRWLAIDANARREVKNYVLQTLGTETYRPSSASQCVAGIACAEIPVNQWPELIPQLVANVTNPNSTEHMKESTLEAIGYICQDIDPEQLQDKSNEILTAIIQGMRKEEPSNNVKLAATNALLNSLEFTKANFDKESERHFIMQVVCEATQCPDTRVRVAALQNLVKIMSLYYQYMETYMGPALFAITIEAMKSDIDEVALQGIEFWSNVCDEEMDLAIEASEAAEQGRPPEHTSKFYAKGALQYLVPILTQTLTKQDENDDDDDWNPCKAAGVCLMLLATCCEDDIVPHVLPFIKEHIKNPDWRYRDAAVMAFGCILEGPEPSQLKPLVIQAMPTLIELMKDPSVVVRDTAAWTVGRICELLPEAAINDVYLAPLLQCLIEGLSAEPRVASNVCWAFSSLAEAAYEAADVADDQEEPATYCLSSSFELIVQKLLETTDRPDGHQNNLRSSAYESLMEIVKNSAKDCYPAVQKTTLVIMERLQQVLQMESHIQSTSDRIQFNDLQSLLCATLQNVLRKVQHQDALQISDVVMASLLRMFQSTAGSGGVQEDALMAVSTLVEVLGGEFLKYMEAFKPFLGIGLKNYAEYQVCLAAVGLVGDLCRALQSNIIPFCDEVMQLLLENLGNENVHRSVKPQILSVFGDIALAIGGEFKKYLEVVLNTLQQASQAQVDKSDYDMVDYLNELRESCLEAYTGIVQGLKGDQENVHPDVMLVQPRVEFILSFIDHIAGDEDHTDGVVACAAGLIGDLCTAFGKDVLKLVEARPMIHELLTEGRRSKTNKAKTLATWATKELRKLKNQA
Chain of UniProt O43934 (O43934 whole entry, looked up): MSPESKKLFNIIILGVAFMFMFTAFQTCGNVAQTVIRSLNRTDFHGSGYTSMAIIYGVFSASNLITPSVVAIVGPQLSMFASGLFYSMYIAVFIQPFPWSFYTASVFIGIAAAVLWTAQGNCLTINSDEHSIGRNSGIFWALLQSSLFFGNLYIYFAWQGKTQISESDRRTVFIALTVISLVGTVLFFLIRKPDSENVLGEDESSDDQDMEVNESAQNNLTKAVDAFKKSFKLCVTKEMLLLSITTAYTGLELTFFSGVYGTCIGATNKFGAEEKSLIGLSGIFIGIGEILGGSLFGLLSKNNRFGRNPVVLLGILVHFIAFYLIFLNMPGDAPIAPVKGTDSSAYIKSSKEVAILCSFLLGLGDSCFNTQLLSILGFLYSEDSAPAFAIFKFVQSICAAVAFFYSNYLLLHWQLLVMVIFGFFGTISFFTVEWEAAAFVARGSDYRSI
Chain of UniProt Q8NHS3 (Q8NHS3 whole entry, looked up): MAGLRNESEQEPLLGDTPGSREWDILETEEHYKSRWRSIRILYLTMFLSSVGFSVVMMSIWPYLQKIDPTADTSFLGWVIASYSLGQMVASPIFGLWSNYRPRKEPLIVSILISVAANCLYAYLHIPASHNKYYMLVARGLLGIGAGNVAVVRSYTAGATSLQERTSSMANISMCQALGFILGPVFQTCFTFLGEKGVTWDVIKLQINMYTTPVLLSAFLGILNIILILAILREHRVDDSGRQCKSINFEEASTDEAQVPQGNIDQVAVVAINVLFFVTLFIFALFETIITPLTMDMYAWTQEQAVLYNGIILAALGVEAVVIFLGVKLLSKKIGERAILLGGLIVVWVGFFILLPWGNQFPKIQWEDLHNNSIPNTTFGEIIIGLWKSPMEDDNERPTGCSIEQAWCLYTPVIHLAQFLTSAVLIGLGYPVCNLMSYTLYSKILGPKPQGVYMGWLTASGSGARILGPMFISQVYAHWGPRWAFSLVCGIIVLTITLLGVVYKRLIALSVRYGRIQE
Chain of UniProt Q12851 (Q12851 whole entry, looked up): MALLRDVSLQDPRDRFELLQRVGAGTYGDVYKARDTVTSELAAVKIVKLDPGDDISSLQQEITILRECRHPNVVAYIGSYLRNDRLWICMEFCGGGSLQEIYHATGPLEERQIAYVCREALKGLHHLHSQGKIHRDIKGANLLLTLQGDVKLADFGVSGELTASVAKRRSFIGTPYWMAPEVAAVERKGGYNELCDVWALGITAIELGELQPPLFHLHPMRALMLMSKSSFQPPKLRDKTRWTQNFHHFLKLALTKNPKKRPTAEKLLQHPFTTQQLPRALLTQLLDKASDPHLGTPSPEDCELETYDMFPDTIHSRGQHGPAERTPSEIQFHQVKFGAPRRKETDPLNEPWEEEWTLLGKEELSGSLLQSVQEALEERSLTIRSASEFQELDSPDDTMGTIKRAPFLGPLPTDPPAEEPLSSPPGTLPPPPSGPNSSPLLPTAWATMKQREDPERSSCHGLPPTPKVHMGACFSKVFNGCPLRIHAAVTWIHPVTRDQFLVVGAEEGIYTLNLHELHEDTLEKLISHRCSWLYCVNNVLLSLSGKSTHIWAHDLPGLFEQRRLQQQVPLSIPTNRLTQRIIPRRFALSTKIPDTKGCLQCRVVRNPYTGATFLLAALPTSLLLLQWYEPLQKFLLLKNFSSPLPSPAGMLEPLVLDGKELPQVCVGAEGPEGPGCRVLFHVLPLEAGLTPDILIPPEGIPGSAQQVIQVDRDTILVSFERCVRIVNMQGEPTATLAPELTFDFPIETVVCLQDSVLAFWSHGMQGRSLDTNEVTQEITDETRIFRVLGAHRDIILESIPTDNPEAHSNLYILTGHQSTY
Chain of UniProt Q71RC2 (Q71RC2 whole entry, looked up): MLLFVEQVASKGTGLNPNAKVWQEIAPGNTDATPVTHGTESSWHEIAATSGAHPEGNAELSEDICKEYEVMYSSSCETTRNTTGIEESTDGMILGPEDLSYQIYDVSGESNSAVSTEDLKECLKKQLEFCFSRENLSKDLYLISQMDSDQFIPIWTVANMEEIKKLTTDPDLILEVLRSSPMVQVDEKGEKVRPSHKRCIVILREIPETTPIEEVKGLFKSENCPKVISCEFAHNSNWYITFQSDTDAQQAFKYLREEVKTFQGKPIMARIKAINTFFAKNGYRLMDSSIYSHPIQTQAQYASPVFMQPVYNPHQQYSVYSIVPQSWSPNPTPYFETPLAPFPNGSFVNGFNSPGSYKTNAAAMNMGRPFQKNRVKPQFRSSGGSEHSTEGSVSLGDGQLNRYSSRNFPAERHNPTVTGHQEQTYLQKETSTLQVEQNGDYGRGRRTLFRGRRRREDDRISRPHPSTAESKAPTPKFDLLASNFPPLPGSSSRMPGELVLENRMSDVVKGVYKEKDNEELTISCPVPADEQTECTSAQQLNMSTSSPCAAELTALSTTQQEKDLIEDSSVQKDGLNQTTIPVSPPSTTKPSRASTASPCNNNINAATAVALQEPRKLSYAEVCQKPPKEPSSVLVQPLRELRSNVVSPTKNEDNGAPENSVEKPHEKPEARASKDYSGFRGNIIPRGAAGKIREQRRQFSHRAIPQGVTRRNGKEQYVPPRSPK
Chain of UniProt Q96LU5 (Q96LU5 whole entry, looked up): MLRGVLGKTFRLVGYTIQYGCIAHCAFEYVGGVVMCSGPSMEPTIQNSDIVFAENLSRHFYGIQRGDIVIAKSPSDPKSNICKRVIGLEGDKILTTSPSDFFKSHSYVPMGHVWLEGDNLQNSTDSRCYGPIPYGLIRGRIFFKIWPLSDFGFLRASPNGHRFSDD
Chain of UniProt Q8TDD5 (Q8TDD5 whole entry, looked up): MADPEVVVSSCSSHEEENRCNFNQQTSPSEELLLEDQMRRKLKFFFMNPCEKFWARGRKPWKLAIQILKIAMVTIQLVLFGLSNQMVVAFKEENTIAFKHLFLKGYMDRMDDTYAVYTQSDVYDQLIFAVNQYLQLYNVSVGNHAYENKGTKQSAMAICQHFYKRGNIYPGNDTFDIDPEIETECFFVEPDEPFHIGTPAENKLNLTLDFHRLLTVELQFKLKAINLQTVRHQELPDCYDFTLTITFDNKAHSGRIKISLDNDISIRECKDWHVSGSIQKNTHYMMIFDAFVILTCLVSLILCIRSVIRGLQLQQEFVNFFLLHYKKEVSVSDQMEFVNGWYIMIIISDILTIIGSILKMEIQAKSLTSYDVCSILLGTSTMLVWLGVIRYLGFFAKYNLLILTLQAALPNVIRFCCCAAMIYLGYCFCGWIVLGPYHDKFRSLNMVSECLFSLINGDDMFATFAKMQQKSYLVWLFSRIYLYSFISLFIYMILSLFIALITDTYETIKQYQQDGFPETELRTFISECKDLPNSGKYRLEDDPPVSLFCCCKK
Chain of UniProt Q9BQD3 (Q9BQD3 whole entry, looked up): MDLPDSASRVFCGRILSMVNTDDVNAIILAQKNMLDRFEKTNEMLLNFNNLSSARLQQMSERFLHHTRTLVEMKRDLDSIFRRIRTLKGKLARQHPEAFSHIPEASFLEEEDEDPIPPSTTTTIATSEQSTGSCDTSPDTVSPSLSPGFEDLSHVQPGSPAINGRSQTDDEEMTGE

Target | log2 fold change [1] | log2 fold change [2] | log2 fold change [3] | log2 fold change [4] | log2 fold change [5] | log2 fold change [6] | log2 fold change [7] | log2 fold change [8] | log2 fold change [9] | log2 fold change [10]
ITIH4 (UniProt Q14624) | -0.18 | -0.311 | -0.248 | -0.318 | 0.108 | 0.102 | -0.012 | 0.129 | 0.177 | -0.413
MAPK12 (UniProt P53778) | -0.097 | 0.036 | -0.128 | 0.089 | 0.182 | -0.051 | 0.009 | -0.176 | -0.097 | -0.077
MAP4 (UniProt E7EVA0) | 0.079 | 0.246 | 0.036 | -0.113 | -0.004 | 0.068 | -0.021 | -0.206 | 0.131 | 0.152
LTO1 (UniProt Q8WV07) | -0.018 | 0.322 | 0.058 | 0.063 | -0.008 | -0.029 | -0.312 (active) | 0.013 | -0.105 | 0.035
LPIN3 isoform 2 (UniProt Q9BQK8) | 0.016 | -0.015 | 0.04 | 0.073 | -0.048 | -0.078 | -0.054 | 0.135 | 0.002 | -0.27 (active)
KPNB1 (UniProt Q14974) | -0.105 | -0.432 (active) | 0.04 | 0.04 | 0.009 | 0.016 | 0.048 | 0.027 | 0.102 | -0.212
LARP4 isoform 4 (UniProt Q71RC2) | -0.016 | -0.351 | 0.117 | -0.107 | 0.005 | 0.07 | 0.009 | 0.018 | 0.137 | -0.252
LENG8 (UniProt Q96PV6) | -0.029 | – | -0.009 | 0.101 | 0.005 | 0.073 | 0.065 | 0.017 | -0.225 | -0.238
KXD1 (UniProt Q9BQD3) | -0.154 | -0.035 | – | -0.077 | -0.033 | 0.041 | 0.062 | 0.047 | 0.011 | -0.096
IP6K1 (UniProt Q92551) | 0.127 | -0.176 | – | 0 | -0.253 | 0.028 | – | 0.091 | 0.147 | -0.052
MFSD1 isoform 6 (UniProt Q9H3U5) | -0.022 | 0.053 | -0.01 | 0 | -0.023 | -0.069 | -0.025 | -0.016 | – | -0.012
MBLAC1 (UniProt A4D2B0) | 0.112 | 0.148 | – | – | 0.063 | -0.01 | 0.105 | -0.024 | -0.021 | 0.063
LRBA, A0A494BZW2 | -0.04 | -0.025 | 0.007 | -0.03 | -0.193 | -0.039 | – | 0.011 | 0.043 | -0.115
MFSD8 (UniProt Q8NHS3) | -0.016 | 0.032 | – | -0.021 | 0.001 | -0.012 | -0.061 | -0.139 | 0.046 | 0.127
MARCHF3 (UniProt Q86UD3) | 0.116 | 0.011 | 0.018 | 0.036 | – | – | – | 0.093 | – | –
MARK2 (UniProt E9PC69) | 0.044 | -0.469 | 0.086 | 0.023 | -0.137 | – | -0.028 | -0.014 | 0.187 | –
IMMP1L (UniProt Q96LU5) | -0.012 | -0.055 | -0.02 | -0.015 | -0.031 | – | 0.017 | -0.003 | -0.097 | –

Target | log2 fold change [1] | log2 fold change [2] | log2 fold change [3] | log2 fold change [4] | log2 fold change [5] | log2 fold change [6] | log2 fold change [7] | log2 fold change [8] | log2 fold change [9] | log2 fold change [10]
IL27RA (UniProt Q6UWB1) | -0.12 | -0.298 | -0.049 | -0.178 | -0.066 | – | -0.098 | -0.093 | -0.219 | –
LUM (UniProt P51884) | 0.076 | 0.225 | -0.269 | -0.145 | 0.2 | – | -0.167 | – | 0.054 | –
LPGAT1 (UniProt Q92604) | -0.206 | -0.401 (active) | 0.063 | 0.015 | -0.128 | – | 0.051 | 0.012 | -0.029 | –
METAP1D (UniProt Q6UB28) | 0.031 | -0.082 | 0.051 | 0.074 | -0.039 | – | -0.065 | 0.013 | 0.052 | –
LRFN1 (UniProt Q9P244) | -0.015 | 0.033 | – | -0.125 | 0.07 | – | 0.134 | 0.006 | 0.069 | –
MAP4K2 (UniProt Q12851) | -0.044 | -0.093 | 0.298 | – | – | – | – | 0.066 | – | –
MED22 (UniProt Q15528) | 0.133 | – | 0.097 | 0.02 | 0.134 | – | -0.019 | 0.076 | -0.043 | –
ITPRID2 (UniProt P28290) | 0.01 | -0.373 | – | -0.109 | 0.078 | – | -0.106 | – | – | –
KIF3B (UniProt O15066) | 0.156 | -0.009 | – | -0.134 | -0.204 | 0.159 | -0.078 | 0.106 | -0.052 | 0.378 (active)
MELK (UniProt Q14680) | -0.429 | -1.41 (active) | 0.334 | 0.077 | -0.009 | -0.114 | – | -0.003 | 0.034 | -0.426
MCOLN3 (UniProt Q8TDD5) | 0.094 | -0.136 | -0.071 | – | -0.132 | 0.027 | – | 0.128 | – | -0.084
MAN2B2 (UniProt Q9Y2E5) | -0.445 (active) | -0.704 (active) | -0.005 | -0.002 | 0 | – | -0.019 | -0.052 | 0.013 | –
MFSD11 (UniProt O43934) | -0.244 | 0.021 | -0.108 | 0.03 | – | 0.021 | 0.017 | -0.006 | -0.026 | -0.345 (active)
MED8 isoform 2 (UniProt Q96G25) | 0.027 | 0.1 | 0.046 | -0.051 | 0.009 | – | -0.075 | 0.007 | 0.052 | –
MED17 (UniProt Q9NVC6) | -0.011 | -0.021 | -0.008 | -0.015 | -0.027 | 0.08 | 0.037 | – | 0.036 | -0.134
KIZ (UniProt Q2M2Z5) | 0.104 | 0.262 | – | – | – | -0.202 | – | – | – | -0.399
